HCV inh: HCV inhibition; hit rate 3.4% among 340,000; AID 651820; Huh7.5.1 HCVcc-Cre infection, luciferase reporter, 44 h; Potency, µM (series often up to 41.8 µM), for inactives: top-dose activity change, negative = inhibition, hits mostly inhibitors; also: potency is read from the fitted curve at half-maximal effect; % is scaled to controls: 0 for no effect and ±100 for the full control effect
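HCVcc-Cre virus at an moi near 0.5 was added right after compound to cells cultured 4 h from seeding (1,000 cells/well). Luciferase activity was determined 44 h later, 15 min after substrate addition at RT.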
Pf growth 96h: inhibits malaria parasite growth, 96 h; P. falciparum luciferase reporter growth, 96 h; Potency, µM (titrated, usually from 28.7 µM), for the others: at the top dose activity change, negative = inhibition, most hits filed as inhibitors; hit rate 6.9% among 320,000; also: potency is read from the fitted curve at half-maximal effect; % is scaled to controls: 0 for no effect and ±100 for the full control effect
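Delayed-death screen, second-generation endpoint: infected erythrocytes, 2% hematocrit, 0.05% parasitemia final; 96 hours at 37 C, 5% CO2; luciferase detection reagent; luminescence decrease equals reduced growth.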
Pf growth 48h: inhibits P. falciparum growth in the first generation, 48 h; Potency, µM (titrated, usually from 28.7 µM), for inactives: at the top dose activity change, negative = inhibition, actives largely listed as inhibitors; P. falciparum luciferase growth in erythrocytes, 48 h; AID 504832; hit rate 5.9% among 310,000; also: potency is read from the fitted curve at half-maximal effect; % is scaled to controls: 0 for no effect and ±100 for the full control effect
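Read-out is firefly luciferase luminescence from an integrated reporter in P. falciparum, so falling signal marks reduced parasite growth. Infected erythrocytes were at 2% hematocrit and 0.1% parasitemia (final) in Albumax-supplemented RPMI 1640.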
Cycloheximide cs: counter-screen for Shiga toxin inhibitors: cycloheximide protein synthesis inhibition. cell reporter, cycloheximide protein synthesis inhibition counterscreen. max response, %. hit rate 12% among 300,000; in the data active = max response mostly above about 13%, no sharp cut-off; inactive = mostly below about 14%; also: read at 38.3 µM for the half of the compounds with a filed dose; 0% is about no effect
HCMV inh: blocks human cytomegalovirus replication. HFF cells, HCMV-luciferase reporter, 72 h; stronger effect = lower value. activity change, negative = inhibition, % at 57.5 µM. AID 1259415. hit rate 4.5% among 410,000; in the data active = activity change below about -60%; inconclusive = no clear call, values can overlap the other calls; inactive = above about -39%; also: % is scaled to controls: 0 for no effect and ±100 for the full control effect
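Steps: HFFs plated, 16 h 37C; compounds added; HCMV-luciferase added to MOI 1 PFU/cell; 72 h 37C; OneGlo reagent, 5 min room temperature; luminescence read, normalized to controls.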
Shiga inhibitor: blocks Shiga toxin action in Vero cells; Vero cells, Shiga toxin protein synthesis inhibition reporter; inhibition, % at 38.7 µM; hit rate 9.2% among 290,000; in the data active = inhibition mostly above about 28%, no sharp cut-off; inactive = mostly below about 43%; also: 0% is about no effect
An asterisk follows results filed as active; i = inactive; ? = inconclusive; / = no result given; [ ] = dose if it differs, or a comment. This is a sample that favours compounds with a hit; in the whole collection about 21% have one here. Unless noted, calls follow the shape of the dose curve; as a rule, active = well fitted inhibition curve with a large enough effect; inconclusive = small, poorly fitted or top-dose-only effect, or another doubt; inactive = no such curve, though single readings can be large or run the other way.

SMILES	HCV inh	Pf growth 96h	Pf growth 48h	Cycloheximide cs	HCMV inh	Shiga inhibitor
COc1ccc(C(CCNCc2ccc(OC(C)C)cc2)c2ccccc2OC)cc1 (configuration not stated)	?	11.7µM*	11.7µM*	-5.1	-70.1*	-3.9
Cc1cc(-n2c(C)cc(C(=S)N3CCOCC3)c2C)ccc1Br	?	?	?	-2.7	-65.6*	-8.8
CSc1ccccc1C(=O)Nc1cccc([N+](=O)[O-])c1	-6.8%	?	4.3%	3.3	-39.6	-5.1
Cc1cc2oc(C(=O)Nc3ccc(S(=O)(=O)Nc4ncccn4)cc3)cc(=O)c2cc1C	/	/	/	/	4.6	/
Cc1ccccc1N1C(=O)c2cc(N)ccc2N/C1=C\F	/	?	-6.9%	/	/	/
CCN(CC)S(=O)(=O)c1cccc(-c2csc(C)n2)c1	-4.6%	-11.1%	?	-2.5	-20.0	8.2
CCOC(=O)c1sc(NC(C)=O)cc1C	-10.7%	-2.9%	-2.3%	1.2	5.4	34.6
O=c1c2cc(N3CCOCC3)ccc2[nH]c(=S)n1Cc1ccc(Cl)cc1	?	-56.3%	/	76.3*	-86.6*	40.3*
CCOC(=O)c1c(S(=O)(=O)N2CCN(c3ccc(F)cc3)CC2)c(C)n(C)c1C	6.0%	-2.3%	-7.2%	-1.6	28.0	-5.0
COc1cc(C)ccc1OCCCOc1ccccc1Br	1.3%	121.8%	79.4%	64.1*	49.5	110.2*
O=C(c1ccc(COc2ccccc2Br)o1)N1CCCCCC1	-26.3%	-2.1%	-2.6%	26.4*	-12.2	31.6*
CC(NC(=O)c1ccccc1)c1nc2ccccc2n1Cc1ccccc1F (configuration not stated)	/	-19.8%	?	7.3	41.6	-4.6
Cc1ccc(Cn2nnc3c(=O)n(Cc4cc(C)ccc4C)cnc32)cc1	-3.7%	1.47µM*	?	4.1	71.9	1.5
COc1ccc(/C=C2\CCC(C3CCCC3)C2=O)c(OC)c1OC (configuration not stated)	22.8%	?	5.7%	-2.1	-27.5	3.0
COc1ccc(SC[C@H](Cc2ccccc2)N2CC[C@@H](C(C)(C)C)CCC2=O)cc1	8.4%	?	11.7µM*	/	3.0	/
COc1cc(O)c(C(CCN2CCOCC2)c2ccc(N(C)C)cc2)c(OC)c1 (configuration not stated)	-8.9%[8.37 µM]	7.38µM*	4.65µM*	-6.7	0.8	1.9
COc1ccc(-c2cc(C(=O)Nc3cc(C)nn3-c3ccccc3)no2)cc1	-21.7%	/	38.9%	39.9*	-1.2	71.8*
COc1cc(NC(C)CCc2ccccc2)cc(OC)c1OC (configuration not stated)	-4.1%	3.7µM*	-21.7%	-2.8	34.1	-7.7
Cc1c(-c2c(C#N)c(N)nc3c2CCCCCC3)cnn1C	3.6%	10.4µM*	?	1.5	-0.4	-4.5
Cc1ccc(-n2nnnc2C2CCN(S(=O)(=O)c3ccc(OC(F)(F)F)cc3)CC2)cc1	/	/	/	/	-15.3	/
COCCCN1CN=C(Nc2nc3ccccc3o2)NC1	17.4%	-4.9%	206.5%	40.0*	69.5	60.6*
C=CCOc1ccc(/C=C/C(C)=N\O)cc1	-9.1%	i	291.0%	50.3*	-30.1	85.0*
COc1ccc(-c2noc(N3CCC(C(=O)Nc4cc(OC)ccc4OC)CC3)n2)cc1	?	-22.4%	?	7.4	-22.5	12.9
CC1=NN(C(=O)c2csc(C)c2)C(O)(C(F)(F)F)C1 (configuration not stated)	0.0%	3.4%[5.75 µM]	-0.4%	28.3	1.2	32.8
CCOC(=O)c1cc(C)sc1NC(=O)c1ccc(Cl)s1	-5.9%	/	7.6%	-3.1	?	-11.0
SMILES	HCV inh	Pf growth 96h	Pf growth 48h	Cycloheximide cs	HCMV inh	Shiga inhibitor
COc1cn(CC(=O)Nc2cc(C)cc(C)c2)c(CN2CCCCC2)cc1=O	/	/	/	/	-1.8	/
COc1ccccc1OCc1ccc(C(=O)N2CCN(C(=O)c3ccco3)CC2)cc1	1.2%	3.7%	/	-5.8	24.5	-8.5
COCc1cc(=O)n2[nH]c(N)nc2n1	11.1%	?	10.4µM*	-1.9	-11.3	2.6
O=C(Nc1cc(F)ccc1F)N1CCC(CN2CCCC2)CC1	/	/	/	/	6.8	/
Cc1cc(C)c(S(=O)(=O)NC(C)C)c(C)c1-n1cnnn1	13.4%	-13.3%	6.2%	-1.5	-29.2	-4.9
O=S(=O)(NC1CCCC1)c1cccc(S(=O)(=O)N2CCC(n3nnc4ccccc43)CC2)c1	?	42.2%	10.4µM*	-5.2	-26.3	18.7
CCC1=C(OC(=O)N(CC)CC)N2C(=O)OC(=NCC(=O)OC)[C@]2(C)[C@H]2C1=CC[C@H]1C(=O)N(CC(=O)OC)C(=O)[C@H]12	14.3%	64.2%	30.7%	-2.8	-5.6	-10.4
CCCCOC(=O)c1ccc(NC(=O)c2nn(C)cc2Br)cc1	?	?	?	29.9*	27.6	79.4*
O=C(Nc1nc2ccc(Br)cc2s1)c1ccco1	-16.8%	?	194.4%	29.9*	114.8	/
CCOC(=O)c1c(N)sc(C(=O)Nc2ccccc2)c1C	11.2µM*	7.3%	78.7%	25.7*	78.6	73.5*
O=C(NCCCN1CCCC1=O)c1ccc(OCc2ccccc2)cc1	-1.1%	1.3%	/	28.0*	34.2	44.7
CC(CCc1ccc(O)cc1)N1CCC(Oc2ccc(C(=O)N3CCCC3)cc2)CC1 (configuration not stated)	-0.6%	-14.7%	-17.0%	-1.6	-60.3*	-2.9
CC(C)c1ccc(/C=N/n2cnnc2)cc1	-5.2%	48.4%	0.0%	8.4	0.6	9.6
C=CCN1C(=O)c2ccc(C(=O)N(CC)CC(=O)Nc3cc(Cl)ccc3C)cc2C1=O	21.0%	-1.9%	?	/	15.0	/
CSc1ccccc1OCc1cc(C(=O)NCCc2ccco2)no1	-17.8%	6.2%	47.6%	35.4*	56.0	58.6*
Cc1nnsc1C(=O)N1CCC(CO)(Cc2ccccc2Cl)CC1	-3.0%	0.0%	-3.3%	0.9	-24.4	16.0
CCOc1ccc(CCNc2ncnc3onc(-c4ccc(F)cc4)c23)cc1OCC	/	/	/	/	-30.3	/
CNC(=O)c1ccc(-c2cc(C(F)(F)F)nn2C)s1	16.9%	57.2%	64.0%	37.9*	-4.8	62.6*
Cc1cc(C)c(S(=O)(=O)N2CCN(c3ccc([N+](=O)[O-])c(-n4nc(C)cc4C)c3)CC2)c(C)c1	?	1.31µM*	4.15µM*	8.4	-0.6	-7.2
Cc1ccc(-n2nnnc2SCC(=O)NCC2(N3CCCCC3)CCCCC2)c(C)c1	-18.1%	7.38µM*	10.4µM*	/	6.6	/
O=S(=O)(NCc1ccccn1)c1ccccc1	9.6%	43.0%	/	-4.8	-1.0	20.4
O=C(NCCc1ccc(F)cc1)c1ccc([N+](=O)[O-])cc1	-22.3%	13.7%	61.1%	33.8*	56.7	66.8*
